Most compounds without a hit are left out; they make up all but 8% or so of the library.
KB-V1 MDR tox – qHTS assay for MDR1-selective chemotherapeutics: Primary screen using the drug-selected MDR subline cells KB-V1 | KB-V1 MDR cells viability, CellTiter-Glo, 72 h | Potency, µM (doses to about 46.1 µM), actives largely listed as cytotoxic | actives 3.4% (n = 400,000) | AID 1347076, 2019; also: % is scaled to controls: 0 for no effect and ±100 for the full control effect; nearly all actives have a fitted effect of over 60% in size
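Cytotoxicity via CellTiter-Glo luminescence after 72 h compound exposure at 37 degrees C. Cells: drug-selected KB-V1 line, DMEM phenol-red free plus 10% FBS. Compounds tested at multiple concentrations; normalized data fitted to concentration-effect curves.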
KB-3-1 cytotox – qHTS assay for MDR1-selective chemotherapeutics: Primary screen using the parental adenocarcinoma cell KB-3-1. actives 1.4% (n = 400,000). KB-3-1 viability, CellTiter-Glo ATP luminescence, 72 h. Potency, µM (doses to about 46.1 µM), usual class: cytotoxic; also: % is scaled to controls: 0 for no effect and ±100 for the full control effect; nearly all actives have a fitted effect of over 60% in size
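72 h, 37 °C compound treatment of KB-3-1 parental cells; CellTiter-Glo added, 10 min, luminescence read. Data corrected against DMSO-only plates and normalized before curve fitting.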
HT1080 IDH1KD tx – qHTS for induction of synthetic lethality in tumor cells producing 2HG: qHTS for the HT-1080-IDH1KD cell line. HT-1080 IDH1 knockdown viability, ATP luminescence, 48 h. Potency, µM (titrated, usually from 46.1 µM), for the others: at the top dose activity, negative = toxicity, usual class: cytotoxic. actives 2% (n = 360,000). AID 686971, 2013;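 also: 0% = DMSO wells and -100% = cell-free medium wells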
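After a 2 h attachment period, IDH1KD HT-1080 cells took pin-transferred compound for 48 h at 37 °C; ATP-based luminescence after 10 min room-temperature reagent incubation reported viability.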
SW480 rerep – A quantitative high throughput screen for small molecules that induce DNA re-replication in SW480 colon adenocarcinoma cells | SW480 DNA re-replication, Hoechst DNA content imaging, 48 h | Potency, µM (top dose mostly 46.1 µM), for inactives: at the top dose re-replication activation, most hits filed as activators | actives 1.8% (n = 340,000) | AID 624297, 2012; also: % of control where 0% means no effect; nearly all actives have a fitted effect of over 55% in size
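Treated cells incubate 48 hr (37 C, 5% CO2), are stained 40 min with Hoechst, and nuclear fluorescence is enumerated; a rise in nuclei with high DNA signal marks re-replication.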
MCF10A rerep – A quantitative high throughput screen for small molecules that induce DNA re-replication in MCF 10a normal breast cells. Potency, µM (top dose mostly 46.1 µM), without a hit: at the highest dose activity, positive = re-replication, hits mostly activators. actives 2.9% (n = 350,000). MCF 10A DNA re-replication, Hoechst nuclear intensity, 48 h; also: % of control where 0% means no effect; nearly all actives have a fitted effect of over 50% in size
HT1080-NT tox – qHTS for induction of synthetic lethality in tumor cells producing 2HG: qHTS for the HT-1080-NT fibrosarcoma cell line. HT-1080-NT fibrosarcoma viability, CellTiter-Glo ATP luminescence, 48 h. Potency, µM (highest dose often 46.1 µM), for inactives: at the highest dose activity, negative = less viability, most hits filed as cytotoxic. actives 1.6% (n = 360,000). AID 686970, 2013;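 also: NT is the 2HG producing partner of a matched IDH1 knockdown line; 0% = DMSO-treated cells and -100% = media-only wells without cells; nearly all actives have a fitted effect of over 55% in size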
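HT-1080-NT fibrosarcoma cells (2HG-overproducing), 750 cells/well in RPMI with 5% FBS, dosed after 2 h and incubated 48 h at 37C. CellTiter-Glo luminescence normalized to DMSO and no-cell wells; concentration-response curves fitted and classed.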
* marks the source's active call; other numbers are inactive results; i = inactive; ? = inconclusive; nt = no result given. Calls follow the shape of the dose curve; as a rule, active = well fitted curve in the direction sought with a large enough effect; inconclusive = small, poorly fitted or top-dose-only effect, or another doubt; inactive = no such curve, though single readings can be large; an effect the other way counts as inactive or inconclusive. Potency is read from the fitted curve at half-maximal effect.

SMILES	KB-V1 MDR tox	KB-3-1 cytotox	HT1080 IDH1KD tx	SW480 rerep	MCF10A rerep	HT1080-NT tox
O=C(NCCc1ccc2c(c1)OCCO2)c1cc(S(=O)(=O)N2CCCC2)ccc1Br	20.6µM*	?	-1.1%	-7.0%	-2.1%	5.7%
CCCC(=O)NC(c1ccc(C(C)C)cc1)c1ccc2cccnc2c1O (centres undefined)	?	5.17µM*	?	1.3µM*	?	-9.3%
CN(C)c1ccc(CNC(=O)C2CCN(c3nnc(-n4cccc4)s3)CC2)cc1	i	i	nt	nt	nt	nt
CC(C)Cn1c2c(c(O)c(C(=O)Nn3c(Cc4ccccc4)nc4ccccc4c3=O)c1=O)CCCC2	?	?	-3.9%	-1.1%	12.2%	-3.2%
CCN1CCN(c2ccc(S(=O)(=O)N3CCCCC3)cc2NC(=O)c2ccc([N+](=O)[O-])s2)CC1	?	?	-8.6%	13µM*	?	-16.3%
Cc1ccc(S(=O)(=O)N(C)Cc2ccc(C(=O)NN=C3C4CC5CC(C4)CC3C5)cc2)cc1	i	i	1.0%	-3.3%	0.6%	2.7%
COP(=O)(OC)c1nc(-c2ccccc2)oc1NCc1ccccc1	i	i	-9.4%	-4.8%	-1.9%	-12.2%
COc1cccc(CNC(=S)Nc2ccc3c(c2)c(=O)n(C)n3Cc2ccc(F)cc2)c1	i	i	0.5%	nt	nt	?
Cc1noc(C)c1CSCC(=O)N(C)CC(=O)Nc1ccc(Cl)c(Cl)c1	5.8µM*	i	-10.9%	-1.0%	8.9%	-1.0%
CCC(C)NC(=O)c1cccc(NC(=O)c2nsc3ccccc23)c1 (centres undefined)	i	i	nt	nt	nt	nt
COc1ccc(CCNC(=O)c2cccc(S(=O)(=O)N3CCCCC3)c2)cc1	i	i	-7.9%	-60.2%	-24.5%	-6.2%
COc1ccc(-c2ccc(C)cc2)cc1[C@H]1[C@H]2C=CC[C@@H](C)[C@@H]2C(=O)N1Cc1ccccc1	i	i	3.0%	0.7%	-3.2%	2.5%
COc1ccc(OC)c(C2Nc3c(C)cc(C)cc3-c3cc(C)nn32)c1 (centres undefined)	i	i	nt	nt	nt	nt
CC(C)(C)NC(=O)CCN(/N=C/c1ccc([N+](=O)[O-])o1)C1=NS(=O)(=O)c2ccccc21	i	18.4µM*	?	13µM*	23.1µM*	?
Cc1ccc(Nc2cc(C)c(C#N)c3nc4ccccc4n23)cc1Cl	i	i	nt	nt	nt	nt
O=C(Nc1ccc(N2CCN(C(=O)c3ccccc3)CC2)cc1)c1ccc([N+](=O)[O-])o1	?	i	?	-14.7%	?	7.31µM*
COc1ccc(NC(=O)CCc2ccccc2)cc1NC(=O)c1ccco1	7.31µM*	i	-10.6%	0.5%	-0.3%	-25.7%
CCn1c(C)nnc1SCC(=O)Nc1ccc(C(C)=O)cc1	i	i	-1.2%	-3.6%	0.6%	3.9%
CCN=C1S/C(=C\c2sccc2C)C(=O)N1CC	13µM*	?	4.6%	2.3%	11.8%	17.6%
CC1CCc2[nH]c3ccc(C(=O)N(C)CC(=O)Nc4ccccc4Cl)cc3c2C1 (centres undefined)	?	i	-20.7%	-1.9%	11.5%	-0.3%
COc1cc(CN2CCN(S(=O)(=O)c3ccccc3)CC2)cc(OC)c1OC	i	i	-1.3%	0.7%	0.0%	0.4%
Cc1cc(=O)n(CC(=O)Nc2ccc([N+](=O)[O-])cc2)c(-n2nc(C)cc2C)n1	?	i	nt	nt	nt	nt
COc1ccc(Cl)cc1NC(=O)COC(=O)CC(C)(C)CC1=NS(=O)(=O)c2ccccc2N1	i	?	nt	nt	nt	nt
COC(=O)C(CCSC)NS(=O)(=O)c1ccc(Cl)cc1 (centres undefined)	?	i	-0.1%	-6.1%	-5.8%	2.5%
CC(=NNc1nc2ccccc2o1)c1cc2ccccc2cn1	?	?	?	13µM*	?	?
SMILES	KB-V1 MDR tox	KB-3-1 cytotox	HT1080 IDH1KD tx	SW480 rerep	MCF10A rerep	HT1080-NT tox
Cc1ccc(C(=O)c2oc3ccccc3c2NC(=O)c2nc(S(C)(=O)=O)ncc2Cl)cc1F	i	i	nt	nt	nt	nt
Nc1c(C(=O)NC23CC4CC(CC(C4)C2)C3)sc2nc3c(c(C(F)(F)F)c12)CCC3	?	i	7.6%	?	1.64µM*	14.0%
N/C(=N\OC(=O)N1CCOCC1)c1ccc(Br)cc1	20.6µM*	i	-18.9%	?	?	?
Cc1ccc(S(=O)(=O)NCCC(c2ccccc2)c2ccco2)cc1 (centres undefined)	23.1µM*	i	-6.2%	-4.0%	5.8%	-1.3%
CCCCN(C)CCCNC(=O)Cn1ncc2c3ccccc3n(Cc3cccc(Cl)c3)c2c1=O	i	i	nt	nt	nt	nt
Cc1cc2c3c(c1)C1(C(=O)N3C(C)(C)CC2C)C(C#N)=C(N)Oc2n[nH]c(C)c21 (centres undefined)	i	?	?	?	28.3%	?
CCc1ccccc1NC(=O)Cn1c(=O)n(CC(=O)NCCc2ccccc2)c(=O)c2ccccc21	i	i	nt	nt	nt	nt
COc1ccc(C2CC(=O)C=C(NCc3ccccc3)C2)cc1 (centres undefined)	?	?	18.4µM*	?	?	23.1µM*
COc1cccc(CCNC(=O)c2cnc3sc(N4CCCCCC4)nn3c2=O)c1	i	i	nt	nt	nt	nt
O=C(Nc1ccc(Br)c(C(F)(F)F)c1)c1ccccc1	16.4µM*	i	0.4%	-3.8%	?	-0.3%
CCn1c(N2CCN(S(=O)(=O)c3ccc(F)cc3)CC2)nc2ccccc21	11.6µM*	?	-15.4%	-10.0%	4.7%	-14.4%
OC(COc1ccc(OCc2ccccc2)cc1)CN1CCOCC1 (centres undefined)	i	i	0.8%	?	9.2µM*	-5.0%
Cc1cccc(N(C)c2nc3ccccc3c3nnc(C)n23)c1	i	i	nt	nt	nt	nt
Cc1nc2ccccc2c(=O)n1/N=C/c1ccc2ccccc2c1O	i	?	?	16.4µM*	2.4%	?
CC(=O)NC(c1ccco1)c1ccc2cccnc2c1O (centres undefined)	?	8.2µM*	?	3.26µM*	?	?
COc1ccc(-c2ccc(CCC(=O)O)n2CC(=O)Nc2cccc(C(F)(F)F)c2)cc1	i	i	nt	nt	nt	nt
COc1ccc(C(C)(O)c2nc(-c3ccccc3C)cs2)cc1 (centres undefined)	5.17µM*	4.61µM*	9.2µM*	nt	nt	?
COc1cc2c(cc1C1C(C#N)=C(N)OC3=C1C(=O)CC(C)(C)C3)OCO2 (centres undefined)	i	i	0.8%	4.2%	7.4%	0.4%
COc1cccc(-c2nnc(SCC(=O)NC3CCCCC3)o2)c1	i	?	nt	nt	nt	nt

Assay outcomes as filed in PubChem BioAssay.
